Compound activity (PubChem)
AMA1-RON2 inh: disrupts binding of P. falciparum AMA1 to RON2; AlphaScreen AMA1-biotinylated RON2 peptide binding; Potency, µM (top dose mostly 58.2 µM), inactives show top-dose activity change, negative = inhibition, hits mostly inhibitors; 360,000 compounds, 0.2% hits; AID 720542;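 note: 0% = vehicle wells and -100% = peptide control; nearly all actives have a fitted effect of over 45% in size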
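AMA1 (3D7) with his tag at 25 nM final met compounds first, then biotinylated RON2 peptide at 25 nM; detection used donor plus acceptor beads, 10 µg/mL apiece, read by AlphaScreen after 30 min at room temperature.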
HCV inh: HCV inhibition; 340,000 compounds, 3.4% hits; AID 651820; Huh7.5.1 HCVcc-Cre infection, luciferase reporter, 44 h; Potency, µM (series often up to 41.8 µM), without a hit: at the top dose activity change, negative = inhibition, hits mostly inhibitors; note: % is set by controls: 0 for no effect and ±100 for the full control effect
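HCVcc-Cre virus at an moi near 0.5 was added right after compound to cells cultured 4 h from seeding (1,000 cells/well). Luciferase activity was determined 44 h later, 15 min after substrate addition at RT.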
Pf growth 96h: P. falciparum growth inhibition at 96 hours; Potency, µM (top dose mostly 28.7 µM), without a hit: top-dose activity change, negative = inhibition, actives largely listed as inhibitors; 320,000 compounds, 6.9% hits; P. falciparum luciferase reporter growth, 96 h; note: % is set by controls: 0 for no effect and ±100 for the full control effect
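Erythrocytes infected with luciferase-expressing P. falciparum were dispensed at 2% hematocrit and 0.05% parasitemia (final), then incubated with compounds 96 hours at 37 C in 5% CO2. Luminescence after detection reagent addition reported growth.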
NS1 function inh: influenza NS1 inhibition | 270,000 compounds, 0.4% hits | AID 2326 | Potency, µM (top dose mostly 46.1 µM), for the others: top-dose activity, positive = more growth; calls by dose curve; note: actives are rising curves; nearly all actives have a fitted effect of over 50% in size
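In this qHTS, NS1 from influenza A is expressed in budding yeast, where it slows growth. Cells are switched from glucose to 2% galactose medium (pH 6.0, -URA), treated with compound, and growth recovery is read at OD600.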
Pf growth 48h: inhibits P. falciparum growth in the first generation, 48 h | P. falciparum luciferase growth in erythrocytes, 48 h | AID 504832 | 310,000 compounds, 5.9% hits | Potency, µM (doses to about 28.7 µM), for the others: at the highest dose activity change, negative = inhibition, hits mostly inhibitors; note: % is set by controls: 0 for no effect and ±100 for the full control effect
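Cell-based growth assay: transgenic P. falciparum expressing firefly luciferase, cultured in red cells within RPMI 1640 containing 0.5% w/v Albumax, 24 mM bicarbonate and gentamycin. A drop in luciferase activity indicates inhibition.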
SARS PLpro yeast: blocks SARS-CoV papain-like protease in a yeast assay; Potency, µM (series often up to 32.9 µM), for inactives: at the highest dose activity, positive = growth rescue, actives largely listed as activators; 330,000 compounds, 0.19% hits; S. cerevisiae expressing SARS-CoV PLpro, growth rescue; calls by dose curve; note: 0% is about no effect; nearly all actives have a fitted effect of over 55% in size
* = called active by the depositor; ? = inconclusive; nt = no result shown; [ ] = another dose, or the depositor's remark. Hits are enriched below; roughly 12% of the tested compounds scored in any of these assays. Unless noted, calls come from the whole dose curve; as a rule, active = well fitted curve in the direction sought with a large enough effect; inconclusive = small, poorly fitted or top-dose-only effect, or another doubt; inactive = no such curve, though single readings can be large; an effect the other way counts as inactive or inconclusive. Potency is the fitted concentration of half-maximal effect.

SMILES	AMA1-RON2 inh	HCV inh	Pf growth 96h	NS1 function inh	Pf growth 48h	SARS PLpro yeast
COc1ccc([N+](=O)[O-])cc1NC(=O)c1cc(C)c(C)o1	7%	4%	-7%	-3%	16%	1%
O=C(O)C[C@H]1c2cc(C(F)(F)F)ccc2S(=O)(=O)N1C1CCCCC1	5%	14%	nt	nt	nt	nt
CCN(CC)S(=O)(=O)c1cc(OC)c(Cl)cc1OC	-7%	-3%	-28%	-4%	-3%	-1%
Brc1ccc2c(c1)OCCOCCOCCOCCOCCO2	15%	2%	10µM*	0%	-13%	-26%
COC(=O)c1sccc1NC(=O)Cn1nnc(-c2ccccc2C)n1	0%	-28%	-19%	nt	5%	4%
COc1ccc2ccccc2c1-c1sc(Nc2ccccc2)n[n+]1-c1ccc(F)cc1	-21%	-81%	?	19%	?	0%
C=CCn1c(Oc2ccc(C=O)cc2OCC)nc2c1c(=O)n(C)c(=O)n2C	4%	-5%	28%	5%	0%[0.00184 µM]	0%
CC(Oc1ccc(F)cc1)C(=O)Nc1sc2c(c1C(=O)NCc1cccnc1)CCCC2 (centres undefined)	-13%	2.5µM*	6.6µM*	-8%	8.3µM*	-4%
CCOC(=O)C1CCCN(C(=O)c2cn(CC)c(=O)c3cc(OC)c(OC)cc23)C1 (centres undefined)	1%	3%	1µM*	-6%	-23%	0%
COc1ccc(CN(C)CCCn2cnc3c(OC)ncnc32)cc1OC	1%	nt	nt	nt	nt	nt
C/C(N=NC(=[SH+])SCc1ccccc1)=C1\C=CC=CN1.[Cl][Cu]	nt	nt	nt	2%	nt	nt
Cc1ccc(C)c(C(=O)OCC(=O)Nc2ccc(N3CCOCC3)cc2)c1	-17%	-2%	3%	-5%	-6%	-2%
CCn1c(O)c(N=NC(=O)Cn2ccc(C(F)(F)F)n2)c2ccccc21	-2%	-2%	0%	-9%	20%	-32%
COc1ccc(CCN(C)C(=O)CSc2nc3ncc(Cl)cc3[nH]2)cc1OC	2%	20%	?	1%	-24%	1%
COC1OC(CO)C(OC2OC(C(=O)O)C(OC3OC(COS(=O)(=O)O)C(OC4OC(C(=O)O)C(OC5OC(CO)C(OC6OC(C(=O)O)C(OC7OC(COS(=O)(=O)O)C(OC8OC(C(=O)O)=C[C@H](O)C8OS(=O)(=O)O)C(O)C7NC(C)=O)[C@@H](O)C6O)C(O)C5NC(C)=O)[C@@H](O)C4O)C(O)C3NC(C)=O)[C@@H](O)C2O)C(O)C1NC(C)=O (some centres undefined)	nt	nt	7.6µM*	nt	12µM*	nt
Cc1ccccc1NS(=O)(=O)c1cc(C(=O)Nc2ccccc2-c2ccccc2)ccc1Cl	-8%	11µM*	-16%	-39%	?	-10%
CCc1ccc(Nc2nc3ccccc3c(=O)s2)cc1	63%	13%	-24%	29%	-7%	22%
CCCCc1nnc(SCCSc2nnc(CCCC)n2N)n1N	-15%	-11%	13µM*	-5%	-12%	9%
Cc1c(C)c2c(c(C)c1OC(=O)c1cccnc1)CC[C@@](C)(CCC[C@H](C)CCC[C@H](C)CCCC(C)C)O2	nt	nt	12%	nt	5%	nt
O=C(N/N=C/c1ccc([N+](=O)[O-])s1)c1ccccc1	-2%	?	-3%	nt	?	-34%
CCOC(=O)c1c(C)n(C)c2cc(-c3ccc(F)cc3)c(O)cc12	10%[11.6 µM]	-13%	-22%	2%	7.4µM*	-11%
COc1ccc(-n2nnnc2SCC(N)=O)cc1	-3%	6%	nt	-3%	0%	1%
O=C(COc1ccccc1)Nc1cccc(-c2cn3cccnc3n2)c1	-11%	-28%	6.6µM*	-4%	9.3µM*	-1%
Cc1cc(NC(=O)CS(=O)(=O)Cc2ccccc2)no1	?	21%	-1%	-2%	8%	0%
CCOc1ccc(NC(=O)CCC(=O)NNC(=O)c2ccc(Br)o2)cc1	22%	-8%	-25%	-12%	21%	-2%
SMILES	AMA1-RON2 inh	HCV inh	Pf growth 96h	NS1 function inh	Pf growth 48h	SARS PLpro yeast
COCCn1c(SC(C)C(=O)Nc2ccc3c(c2)OCCO3)nc2ccccc2c1=O (centres undefined)	-1%	-27%	13µM*	-4%	?	6%
O=C(c1cc(C2CC2)nn1-c1ccccc1)N1CCN(S(=O)(=O)c2c(F)cccc2F)CC1	9%[11.6 µM]	?	?	nt	7.4µM*	10%
COc1ccc2cc3cc(C(=O)NCCCN4CCOCC4)oc3nc2c1	0%	-27%	1.2µM*	-8%	?	2%
Cc1occc1C(=O)NNC1=CC(=O)CC(C)(C)C1	22%	4%	?	8%	-9%	9%
Cc1ccc2oc(C(=O)N3CCCCCC3)c(C)c2c1	-13%	-14%	13µM*	-38%	-20%	-1%
CC(C)(C)OC(=O)N1CCCC(C(=O)Nc2ccc(C(=O)NCCc3ccccc3)cc2)C1 (centres undefined)	-6%	-22%[8.37 µM]	nt	nt	nt	nt
COc1ccc(NC(=O)CS(=O)(=O)Cc2nc(-c3ccc(C)cc3)oc2C)cc1	-2%	-13%	-26%	-6%	42%	?
CSc1ccc(CN2CCN(C(=O)CC(C)C)CC2)cc1	-29%	11µM*	-7%	-9%	-8%	-8%
COC(=O)c1ccc(S(=O)(=O)N2Cc3ccccc3C2)cc1	12%	?	-22%	nt	?	3%
O=[N+]([O-])c1ccccc1/C=C/C=N/N1CCCCC1	10µM*	-9%	160%	1%	288%	0%
S=C1SCN(CC2CC2)CN1CC1CC1	19%	?	5.2µM*	-37%	?	3%
Cc1cc(NS(=O)(=O)c2ccc(NC(=O)COc3c(C)cc(Br)cc3C)cc2)no1	-13%	7%	9.3µM*	23%	-7%	10%
CCC1=C(OC(=O)N(CC)CC)N2C(=O)OC(=NCC(=O)OC)[C@]2(Cc2ccccc2)[C@H]2C1=CC[C@H]1C(=O)N(C)C(=O)[C@H]12	15%	2%	?	-6%	?	0%
O=C(Nc1ccc(Cl)c(Cl)c1)Nc1cc(C(=O)NC2CC2)ccc1Cl	nt	?	?	4%	13µM*	-4%
Cc1ccc(C(=O)N2CCN(c3ccc(NC(=O)c4cccs4)cc3)CC2)cc1	-9%	?	?	12%	10µM*	2%
CCCCCCNc1c([N+](=O)[O-])c(=O)sc2ccccc12	-7%	?	-10%	nt	7.4µM*	1%
N#C/C(=C/c1ccc(-c2ccc(Br)cc2)o1)C(=O)NC1CCCCC1	31%	14µM*	?	-4%	12%	-14%
O=c1[nH]c2c(c(=O)[nH]1)OCN(Cc1ccccc1)C2	77%	2%	nt	nt	nt	nt
CN(C)S(=O)(=O)c1ccc(NC(=O)Cn2c(-c3ccccc3)noc2=O)cc1	32%	7%	4.7µM*	-4%	nt	-4%
O=C(c1ccco1)N(CCC(c1ccccc1)c1ccco1)Cc1ccccc1 (centres undefined)	?	-19%	13µM*	4%	?	-6%
Nc1nc(-c2ccccc2)ns1	26%	16%	nt	nt	nt	nt
